Shown are actives, neighbours in structure and some others; about 1.9% of the full set was active somewhere.
bovine MsrA act: bovine MsrA enzyme activators, primary screen, biochemical, absorbance, HTS; Methionine sulfoxide reductase A (Bos taurus); purified bovine MsrA, absorbance read-out; activation, % at 10.6 µM; 360,000 compounds, 0.3% hits; AID 602163, 2012; in the data active = activation above about 7.5%
MsrA inh: bovine MsrA enzyme inhibitors, primary screen, biochemical, absorbance, HTS; Methionine sulfoxide reductase A (Bos taurus); purified bovine MsrA, absorbance read-out; inhibition, % at 15.5 µM; 360,000 compounds, 0.75% hits; in the data active = inhibition above about 4.5%
PLCb3 inh: human PLC-beta3 inhibitors, primary screen, biochemical, fluorescence. 1-phosphatidylinositol 4,5-bisphosphate phosphodiesterase beta-3 (Homo sapiens), Q01970. Purified PLC-beta3, fluorogenic substrate. inhibition, % at 12.2 µM. 370,000 compounds, 0.18% hits; in the data active = inhibition above about 11%
PLC-gamma1 inh: PLC-gamma1 enzyme inhibitors, primary screen, biochemical, fluorescence, purified enzyme | 1-phosphatidylinositol 4,5-bisphosphate phosphodiesterase gamma-1 (Homo sapiens), P19174 | fluorogenic substrate | inhibition, % at 12.2 µM | 370,000 compounds, 0.84% hits
Target sequence (P19174 whole entry, looked up): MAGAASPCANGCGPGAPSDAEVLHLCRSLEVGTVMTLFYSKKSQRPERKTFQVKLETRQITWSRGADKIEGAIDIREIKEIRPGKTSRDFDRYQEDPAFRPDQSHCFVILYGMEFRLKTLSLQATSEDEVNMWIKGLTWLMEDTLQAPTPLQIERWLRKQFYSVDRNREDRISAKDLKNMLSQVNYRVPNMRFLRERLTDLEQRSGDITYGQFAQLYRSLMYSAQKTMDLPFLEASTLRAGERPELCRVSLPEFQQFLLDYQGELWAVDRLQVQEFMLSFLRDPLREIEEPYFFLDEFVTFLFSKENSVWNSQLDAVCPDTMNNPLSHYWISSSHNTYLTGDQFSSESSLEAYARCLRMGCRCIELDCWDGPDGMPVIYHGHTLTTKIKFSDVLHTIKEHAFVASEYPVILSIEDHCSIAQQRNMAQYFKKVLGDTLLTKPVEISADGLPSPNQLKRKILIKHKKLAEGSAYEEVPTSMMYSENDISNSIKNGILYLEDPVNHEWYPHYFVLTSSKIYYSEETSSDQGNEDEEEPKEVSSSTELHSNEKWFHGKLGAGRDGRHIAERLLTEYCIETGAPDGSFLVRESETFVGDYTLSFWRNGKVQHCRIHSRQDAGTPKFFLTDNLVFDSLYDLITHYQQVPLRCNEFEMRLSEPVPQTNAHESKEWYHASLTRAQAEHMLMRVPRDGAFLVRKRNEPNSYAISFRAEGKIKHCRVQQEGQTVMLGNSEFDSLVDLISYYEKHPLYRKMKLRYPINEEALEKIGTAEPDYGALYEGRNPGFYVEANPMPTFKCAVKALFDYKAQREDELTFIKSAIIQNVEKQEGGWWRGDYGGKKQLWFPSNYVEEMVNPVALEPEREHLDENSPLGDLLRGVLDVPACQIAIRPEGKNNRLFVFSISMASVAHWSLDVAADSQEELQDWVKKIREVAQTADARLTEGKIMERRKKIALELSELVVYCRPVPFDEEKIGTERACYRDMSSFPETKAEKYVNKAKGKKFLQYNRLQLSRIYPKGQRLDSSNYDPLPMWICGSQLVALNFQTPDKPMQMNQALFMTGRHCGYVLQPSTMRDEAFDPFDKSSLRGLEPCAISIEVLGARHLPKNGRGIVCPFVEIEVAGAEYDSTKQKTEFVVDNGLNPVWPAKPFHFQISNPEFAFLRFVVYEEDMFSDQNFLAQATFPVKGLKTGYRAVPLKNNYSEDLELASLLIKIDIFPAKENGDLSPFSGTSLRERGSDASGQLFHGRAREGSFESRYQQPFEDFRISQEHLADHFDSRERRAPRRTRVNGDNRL
PLCg1 ctr: PLC-gamma1 enzyme inhibitors, counter-screen for PLC-beta3 inhibitor project, biochemical, fluorescence | shares compounds with PLC-gamma1 inh | purified PLC-gamma1, fluorogenic substrate | inhibition, % at 12.3 µM | 3,300 compounds, 3.1% hits
PLCb3 confirm: PLC-beta3 inhibitor confirmation, biochemical, fluorescence, purified enzyme; inhibition, % at 12.3 µM; AID 743261, 2014; fluorogenic substrate fluorescence; shares compounds with PLC-gamma1 inh; 3,300 compounds, 1% hits; in the data active = inhibition above about 11%
Numbers stand for hits; i = inactive; nt = no result given. Rule as the data show it, unless noted: active = inhibition above about 9.5%; inactive = the rest.

SMILES | bovine MsrA act | MsrA inh | PLCb3 inh | PLC-gamma1 inh | PLCg1 ctr | PLCb3 confirm
O=C(Nc1nnc([C@H]2C[C@H](O)[C@@H](CO)O2)s1)c1cccc(OC(F)(F)F)c1 | i | i | i | i | nt | nt
CCC(NC(=O)NC1CCCCC1)c1ccccc1 (stereo unspecified) | i | i | 12 | 9.5 | i | i
Cc1nc2c3cc(F)ccc3n(CCN3CCCCC3)c2s1 | i | i | i | 9.7 | i | i
CC1CCCCC1NC(=S)NC(=O)c1ccccc1Cl (stereo unspecified) | i | i | i | 11 | i | i
CCc1nc2c(OCc3ccc(F)c(F)c3)cccn2c1N(C)C(=O)C1CC1 | i | i | i | i | nt | nt
CC(=O)c1cccc(NS(=O)(=O)c2c(C)n[nH]c2C)c1 | i | i | i | i | nt | nt
COc1ccc(C2=NN(C(=O)CCCC(=O)O)C(c3cn(-c4ccccc4)nc3-c3ccccc3)C2)cc1 (stereo unspecified) | i | i | i | 14 | i | i
COc1cccc(C(=O)NCCN2CCOCC2)c1 | i | i | i | i | nt | nt
CC(=O)OC1CCC2(C)C(=CCC3C2CCC2(C)C3CC3OC4(CCC(C)CN4)C(C)C32)C1 (stereo unspecified) | i | i | i | 11 | i | i
S=c1nc(C23CC4CC(CC(C4)C2)C3)[nH][nH]1 | i | i | i | 12 | i | i
N/C(=N\NS(=O)(=O)c1ccccc1)c1ccccn1 | i | i | i | i | nt | nt
CC(c1nccs1)N(C)C(=O)CCc1nnc(CCc2ccccc2)o1 (stereo unspecified) | i | i | i | 12 | i | i
O=C(/C=C/c1cccc([N+](=O)[O-])c1)Nn1c(-c2ccccc2F)nc2ccccc2c1=O | i | i | i | 11.6 | i | i
C/C(=N\NC(=S)NC(C)C)c1ccccc1OC(F)F | i | i | i | i | nt | nt
Cc1ccc(-c2ccc(/C=C3/NC(=O)NC3=O)o2)cc1[N+](=O)[O-] | i | i | i | i | nt | nt
O=C(CSc1nc(=O)n(Cc2ccccn2)c2c1CCC2)Nc1ccc(F)cc1F | i | i | i | 13.0 | i | i
CC(C)C[C@H](NC(=O)c1[nH]cnc1C(=O)N[C@@H](C)C(=O)OC(C)(C)C)C(=O)OC(C)(C)C | i | i | 10.8 | i | i | i
CC(C)C[C@H](NC(=O)c1nc[nH]c1C(=O)NCC(=O)OC(C)(C)C)C(=O)OCc1ccccc1 | i | i | i | 9.9 | i | i
O=C(O)Cc1nn(Cc2ccc(Cl)cc2)c(=O)c2ccccc12 | i | i | i | i | nt | nt
Cc1ccnc(NS(=O)(=O)c2cccc3nsnc23)c1 | i | i | i | 9.9 | i | i
O=c1c2c(-c3cccs3)csc2ncn1-n1cccc1 | i | i | i | i | nt | nt
CC(=O)NC1CC(C)(C)N(OC(C)=O)C(C)(C)C1 | i | i | i | 10 | i | i
Cc1ccc(C(=O)CCC(=O)OCC(=O)N(C)c2c(N)n(Cc3ccccc3)c(=O)[nH]c2=O)cc1 | i | i | i | i | nt | nt
O=C(CC(=O)NN=C1CCCCCC1)NCc1cccnc1 | i | i | i | 10 | i | i
CCN(CC)c1ccc(C=Nc2ccccc2)c(O)c1 | i | i | i | i | nt | nt
CC(C)Oc1cccc(-c2n[nH]c(=S)n2N=Cc2ccc(O)cc2O)c1 | nt | nt | i | i | nt | nt
Oc1ccc(C[C@H]2CN([C@@H](Cc3cccc(O)c3)CN3CCC[C@@H]3CN3C(=S)NC[C@@H]3Cc3ccccc3)C(=S)N2CC2CCCCC2)cc1 | i | i | i | 10 | i | i
CCCCOCCCN1CC(=O)N2[C@@H](Cc3c([nH]c4ccccc34)C2(C)C)C1=O | i | i | i | i | nt | nt
COc1ccc(CNC(=O)C2CCCN(S(=O)(=O)c3cccc4nsnc34)C2)cc1 (stereo unspecified) | i | i | i | i | nt | nt

Bioassay records: PubChem BioAssay, The Scripps Research Institute Molecular Screening Center
